Screening data: PubChem BioAssay, Small Molecule Screening Facility, UW Madison
Only a selection was taken, and hits are over-represented in it overall.
RMI FANCM FP: RMI-FANCM interaction inhibition; Fluorescence polarization, RMI core complex with F-MM2 peptide; hits give low values; FP signal (polarization) at 33 µM; 70,000 tested, 0.58% active; AID 1159607; in the data active = FP signal below about 40
* hit, by the source's call; ! = not confirmed by another sample.

SMILES	RMI FANCM FP
O=[N+]([O-])c1ccc(S(=O)(=O)c2ccccc2)cc1O	62
O=C(c1ccc2nsnc2c1)N1CCN(C2c3ccccc3-c3ccccc32)CC1	55
O=C(/C=C/c1ccc(-c2cccc(Br)c2)o1)c1ccco1	77
Cc1cc(C)nc(NS(=O)(=O)c2ccc(NC(=O)CC3(CC(=O)O)CCCC3)cc2)n1	63
COc1ccc(Br)c(C(=O)/C(C#N)=N\O)c1	57
CCOc1cc(C(=O)Nc2nnc(SCC(=O)Nc3ccccc3C(F)(F)F)s2)cc(OCC)c1OCC	55
COc1ccc(NC(=O)CS/C(C(C)=O)=C(\C)O)cc1	50
Cc1nc(-n2nc(-c3ccco3)cc2NC(=O)c2ccc(Br)o2)[nH]c(=O)c1C	39*
CN(C)c1ccc(-c2nc3ccccc3c(=O)[nH]2)c(Cl)c1	51
O=C(Oc1cc(O)cc2c1C[C@@H](OC(=O)c1cc(O)c(O)c(O)c1)[C@@H](c1ccc(O)c(O)c1)O2)c1cc(O)c(O)c(O)c1	54
Oc1c(Cl)cc(Cl)cc1C=Nc1nc2c(s1)CCCC2	33
COc1ccc(SCC(=O)Nc2nc(-c3ccc(C)c(C)c3)cs2)cc1	65
COc1ccc(S(=O)(=O)N=C2C=C(Nc3cccc(C)c3)C(=O)c3ccccc32)cc1	13*
COc1ccc(CC(=O)NCC(c2cccc3ccccc23)N(C)C)cc1 (stereo not given)	51
CCOC(=O)CNC(=O)c1cc([N+](=O)[O-])ccc1Oc1ccc(OC)cc1	59
Cc1nc(Sc2nc3ccccc3o2)c2c3c(sc2n1)CCCC3	30*
O=C(Nc1cccc(-c2nc3ccccc3[nH]2)c1)c1ccc(Cl)cc1	97
COC(=O)Nc1ccc2c(c1)NC(=O)C(C)(C)CO2	66
O=C(OCc1nc2ccccc2s1)c1nc2ccccc2s1	62
NC(=O)Nc1ccc(F)cc1F	57
O=c1/c(=C/c2ccccc2)sc2nnc(-c3ccc(Cl)cc3)n12	52
CC(/C=C1\SC(=S)N(CC(=O)N2c3ccccc3Sc3ccccc32)C1=O)=C\c1ccccc1	61
O=C(Cc1csc(Nc2ccc(OC(F)(F)F)cc2)n1)NCc1ccccn1	-3*
C#CCn1c(=NC(=O)C2CCCCC2)sc2cc(Br)ccc21	104
O=C(c1ccno1)N1CCN(C2c3ccccc3-c3ccccc32)CC1	-13*!
SMILES	RMI FANCM FP
CCOc1ccc(S(=O)(=O)Nc2cc(-c3c(O)ccc4ccccc34)c(O)c3ccccc23)cc1	56
COc1cc2cc(C(=O)O)cc(-c3ccc(C)cc3)c2cc1OC	60
N#C/C(=C\Nc1ccc(S(=O)(=O)NC(N)=O)cc1)c1nc(-c2ccc(Cl)cc2)cs1	15*
Cc1noc(C)c1S(=O)(=O)N1CCC(C(=O)O)CC1	56
COCCCN1C(=O)/C(=C/N2CCN(c3ccccc3)CC2)SC1=S	98
O=C(OCc1ccc([N+](=O)[O-])cc1)c1ccc(S(=O)(=O)NCC2CCCO2)cc1 (stereo not given)	59
Oc1c(Cl)cc(Cl)cc1C=NCC1CCC(CN=Cc2cc(Cl)cc(Cl)c2O)CC1 (stereo not given)	10*
Cc1cccc(NC(=O)C2CCN(c3ccc(-c4ccccc4)nn3)CC2)n1	63
CC1CCCCN1c1ccc2cccc(OCC(=O)N3CCc4ccccc43)c2n1 (stereo not given)	55
CN(C)c1ccc(CCCNC(=O)C(=O)NC2CCCC2)cc1	71
CCN1C(=O)Cc2cc(NC(=O)c3c(-c4ccccc4Cl)noc3C)ccc21	68
O=C(Cn1cnc2c([nH]c3ccccc32)c1=O)N1CCN(c2ccc(Cl)cc2)CC1	97
O=C(CCCSc1ccc(NC(=O)C2CC2)nn1)NCCN1CCOCC1	63
CCOc1ccc(OCCNC(=O)c2ccc([N+](=O)[O-])c(C)c2)cc1	60
O=C(CSc1ncnc2[nH]ncc12)Nc1nc(-c2ccco2)c(-c2ccco2)s1	-3*
Cn1c(Cn2c(=O)sc3ccccc32)n[nH]c1=S	59
COc1ccc(S(=O)(=O)NCC(c2ccc(N(C)C)cc2)N2CCc3ccccc3C2)cc1OC (stereo not given)	55
O=C(COc1ccccc1)Nc1nc2c(Cl)c(Cl)ccc2s1	65
CN(C1CC1)S(=O)(=O)c1ccc(C(=O)N2CC(=O)Nc3ccccc32)cc1	56
NC(=O)CSc1ccnc(SCC(N)=O)n1	64
CCOc1ccc(-c2csc(N/N=C\c3ccc(OC)c(OC)c3)n2)cc1	16*
CCC(=O)Nc1ccc(SCC(=O)Nc2ccc(CC)cc2)nn1	70
COc1ccc(NC(=O)CO)cc1	68
O=C1C=CC(=NS(=O)(=O)c2ccc(F)cc2)C=C1	2*
CCOCC(=O)NNC(=O)c1ccc(=O)n(Cc2ccc(Cl)cc2)c1	59
SMILES	RMI FANCM FP
CC(C)N1CCc2c(sc(NC(=O)Cc3ccc(F)cc3)c2-c2nc3ccccc3s2)C1	500
O=[N+]([O-])c1cccc(-c2nnc3c4cnn(-c5ccc(F)cc5)c4ncn23)c1	64
CCOC(=O)Cc1csc(NC(=S)NC(=O)c2cccs2)n1	58
Oc1c(Cl)cc(Cl)cc1C=Nc1ccc2nc[nH]c2c1	12*
O=[N+]([O-])c1cccnc1Sc1nccc(-c2ccco2)n1	54
Cc1cccc(OCC(=O)NC2CC(=O)N(c3cccc(F)c3)C2)c1 (stereo not given)	52
COc1ccc(-c2cc(-c3ccc(C)c(C)c3)nc(SCC(=O)NCc3ccc4c(c3)OCO4)c2C#N)cc1OC	104
COc1ccc(Cl)cc1NC(=O)NNC(=O)c1cccn(Cc2cccc(F)c2)c1=O	70
Oc1ccc(-c2[nH]ncc2Oc2ccccc2)c(O)c1O	31*
COc1ccc(/C(C)=N\N=C(\C)c2ccc(OC)cc2)cc1	62
O=C1C=CC(=NS(=O)(=O)c2cc([N+](=O)[O-])ccc2Cl)C=C1	42
O=C(Nc1ccc(S(=O)(=O)Nc2nccs2)cc1)c1cc(Cl)sc1Cl	61
CCS(=O)(=O)N1CCc2ccc(NS(=O)(=O)c3ccc(F)cc3C)cc2C1	63
O=C(Nc1ccc(N2CCCCC2)cc1)Nc1cccc(Cl)c1	52
COCCNC(=O)Cn1nc(C2CC2)c2cnn(-c3ccc(F)cc3)c2c1=O	64
COC(=O)N1CCc2c(sc(NC(=O)c3cccs3)c2-c2nc3ccccc3s2)C1	76
COCC(=O)NCCOc1ccc2nnc(-c3ccccc3)n2n1	26*
COc1ccc2nc(-c3ccc(F)c(NC(=O)c4ccccc4C)c3)cn2n1	98
COc1ccccc1NC(=O)CC1CCCCN1S(=O)(=O)c1ccccc1 (stereo not given)	67
CC(C)N1CCc2c(sc(N)c2C(N)=O)C1	-30*
O=C(Nc1ccc2oc(=O)ccc2c1)c1ccc(F)cc1	63
COc1ccc(-c2cc(-c3ccc(C)c(C)c3)nc3sc(C(N)=O)c(N)c23)cc1	123
Fc1ccc(Cn2c3ccccc3c3nn4cnnc4nc32)cc1	28*
O=C1c2c(O)cccc2Cc2cccc(O)c21	-5*
NC(=NNC(=O)c1ccco1)c1ccccn1	56
SMILES	RMI FANCM FP
CCCOc1ccc(S(=O)(=O)Nc2ccc3c(c2)N(C(=O)CC)CCC3)cc1	72
O=C(O)c1nc2nccnc2cc1Br	17*
Cc1nc(-n2nc(-c3ccco3)cc2NC(=O)COc2ccc(Cl)cc2)[nH]c(=O)c1C	57
CCn1nc(C(=O)N(CC2CCCO2)c2nc3c(F)cc(F)cc3s2)cc1C (stereo not given)	65
Cc1ccc(C)n1CCNc1ccc(C(F)(F)F)cc1[N+](=O)[O-]	51
CC1=CS(=O)(=O)CC1	57
CCC(CC)COC(=O)C(C#N)c1nc2ccccc2nc1N1CCCCC1 (stereo not given)	48
COc1cc(C(F)(F)F)c(C(=O)NCc2ccc(Cl)cc2)cn1	57
CC(C)c1nn(CC(=O)N2CCC(Cc3ccccc3)CC2)c(=O)c2c1cnn2C(C)(C)C	67
N#C/C(=C/c1ccc(-c2ccc(Cl)c(Cl)c2)o1)C(=O)Nc1ccccc1I	75
CC(C)(C)c1ccc(S(=O)(=O)Nc2cc3c4c(oc3c3ccccc23)CCCC4=O)cc1	56
